From PubChem BioAssay come the findings set out here.

Assay [1] relates to PRMT1 (protein arginine N-methyltransferase 1). As to the kind of experiment: PRMT1 binders on small-molecule microarrays, primary screen, biochemical, small-molecule microarray, 635 nm fluorescence (AID 1088).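 Also: binding of Prmt1 protein to compounds spotted on small-molecule microarray slides.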 Conditions: small-molecule microarray binding, higher = more signal.
The nature of assay [2]: yeast growth modulation, basal conditions, primary screen, YJM789 clinical isolate, OD600, 24 h (AID 1089).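 Also: growth of clinical yeast isolate S. cerevisiae YJM 789 seeded 1000 cells per well; test concentration not given here.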 The following applies: S. cerevisiae YJM789 growth, higher = more signal, called active from +8 up or from −8 down.
Assay [3] is described as follows: fission yeast growth modulation, primary screen, strain 972, OD600, 24 h, no modulator (AID 1090).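 Also: basal condition with compound alone and no growth modifier present; test concentration not given here.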 The following applies: S. pombe 972 growth, higher = more signal, called active from +8 up or from −8 down.
Assay [4] is described as follows: S. cerevisiae growth modulation with rapamycin, primary screen, strain BY4716, OD600, 96 h (AID 1091). Also: test concentration not given here. Conditions: higher = more signal, called active from +8 up or from −8 down.
Assay [5] concerns the target Torsin-1A-interacting protein 2 (Homo sapiens) (UniProt Q8NFQ8). The assay can be described thus: LULL1 binders on small-molecule microarray, primary screen, cell lysate, human LULL1 lysate, 635/667 nm fluorescence (AID 1092).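 Also: probe is lysate of COS7 cells overexpressing human LULL1; score merges per-feature 667 nm fluorescence with signal-to-noise.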 Conditions: hLULL1 lysate binding, 635 nm fluorescence, higher = more signal.
Assay [6] in a line: E. coli growth modulation, two-sided OD650, primary screen, E. coli filamentation project, strain DRC41, 24 h (AID 1093).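 Also: MC1000 strain lacking acrAB efflux and sulA so SOS filamentation is blocked; test concentration not given here.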 The following applies: OD650, 24 h, higher = more signal, called active from +8 up or from −8 down.
A short description of assay [7]: small-molecule microarray binders of probe aLefty2, primary screen, biochemical, biotinylated probe, 635/667 nm fluorescence (AID 1094).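 Also: score merges spot fluorescence near 667 nm with spot signal-to-noise ratio.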 The following applies: higher = more signal.
Assay [8] concerns Noggin (protein binding on small-molecule microarray). The assay can be described thus: Noggin binders on small-molecule microarray, primary screen, biochemical, 635/667 nm fluorescence (AID 1095).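 Also: score merges 667 nm feature fluorescence with signal to noise over triplicate slides.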 Conditions: 635 nm fluorescence, higher = more signal.
The target of assay [9] is Neurogenic locus notch homolog protein 3 (Homo sapiens) (UniProt Q9UM47). The assay can be described thus: NOTCH3 binders on small-molecule microarray, primary screen, biochemical, 635/667 nm fluorescence (AID 1096). The following applies: NOTCH3 binding, 635 nm fluorescence, higher = more signal.
Chain of Neurogenic locus notch homolog protein 3 (Homo sapiens) (Q9UM47 whole entry, looked up): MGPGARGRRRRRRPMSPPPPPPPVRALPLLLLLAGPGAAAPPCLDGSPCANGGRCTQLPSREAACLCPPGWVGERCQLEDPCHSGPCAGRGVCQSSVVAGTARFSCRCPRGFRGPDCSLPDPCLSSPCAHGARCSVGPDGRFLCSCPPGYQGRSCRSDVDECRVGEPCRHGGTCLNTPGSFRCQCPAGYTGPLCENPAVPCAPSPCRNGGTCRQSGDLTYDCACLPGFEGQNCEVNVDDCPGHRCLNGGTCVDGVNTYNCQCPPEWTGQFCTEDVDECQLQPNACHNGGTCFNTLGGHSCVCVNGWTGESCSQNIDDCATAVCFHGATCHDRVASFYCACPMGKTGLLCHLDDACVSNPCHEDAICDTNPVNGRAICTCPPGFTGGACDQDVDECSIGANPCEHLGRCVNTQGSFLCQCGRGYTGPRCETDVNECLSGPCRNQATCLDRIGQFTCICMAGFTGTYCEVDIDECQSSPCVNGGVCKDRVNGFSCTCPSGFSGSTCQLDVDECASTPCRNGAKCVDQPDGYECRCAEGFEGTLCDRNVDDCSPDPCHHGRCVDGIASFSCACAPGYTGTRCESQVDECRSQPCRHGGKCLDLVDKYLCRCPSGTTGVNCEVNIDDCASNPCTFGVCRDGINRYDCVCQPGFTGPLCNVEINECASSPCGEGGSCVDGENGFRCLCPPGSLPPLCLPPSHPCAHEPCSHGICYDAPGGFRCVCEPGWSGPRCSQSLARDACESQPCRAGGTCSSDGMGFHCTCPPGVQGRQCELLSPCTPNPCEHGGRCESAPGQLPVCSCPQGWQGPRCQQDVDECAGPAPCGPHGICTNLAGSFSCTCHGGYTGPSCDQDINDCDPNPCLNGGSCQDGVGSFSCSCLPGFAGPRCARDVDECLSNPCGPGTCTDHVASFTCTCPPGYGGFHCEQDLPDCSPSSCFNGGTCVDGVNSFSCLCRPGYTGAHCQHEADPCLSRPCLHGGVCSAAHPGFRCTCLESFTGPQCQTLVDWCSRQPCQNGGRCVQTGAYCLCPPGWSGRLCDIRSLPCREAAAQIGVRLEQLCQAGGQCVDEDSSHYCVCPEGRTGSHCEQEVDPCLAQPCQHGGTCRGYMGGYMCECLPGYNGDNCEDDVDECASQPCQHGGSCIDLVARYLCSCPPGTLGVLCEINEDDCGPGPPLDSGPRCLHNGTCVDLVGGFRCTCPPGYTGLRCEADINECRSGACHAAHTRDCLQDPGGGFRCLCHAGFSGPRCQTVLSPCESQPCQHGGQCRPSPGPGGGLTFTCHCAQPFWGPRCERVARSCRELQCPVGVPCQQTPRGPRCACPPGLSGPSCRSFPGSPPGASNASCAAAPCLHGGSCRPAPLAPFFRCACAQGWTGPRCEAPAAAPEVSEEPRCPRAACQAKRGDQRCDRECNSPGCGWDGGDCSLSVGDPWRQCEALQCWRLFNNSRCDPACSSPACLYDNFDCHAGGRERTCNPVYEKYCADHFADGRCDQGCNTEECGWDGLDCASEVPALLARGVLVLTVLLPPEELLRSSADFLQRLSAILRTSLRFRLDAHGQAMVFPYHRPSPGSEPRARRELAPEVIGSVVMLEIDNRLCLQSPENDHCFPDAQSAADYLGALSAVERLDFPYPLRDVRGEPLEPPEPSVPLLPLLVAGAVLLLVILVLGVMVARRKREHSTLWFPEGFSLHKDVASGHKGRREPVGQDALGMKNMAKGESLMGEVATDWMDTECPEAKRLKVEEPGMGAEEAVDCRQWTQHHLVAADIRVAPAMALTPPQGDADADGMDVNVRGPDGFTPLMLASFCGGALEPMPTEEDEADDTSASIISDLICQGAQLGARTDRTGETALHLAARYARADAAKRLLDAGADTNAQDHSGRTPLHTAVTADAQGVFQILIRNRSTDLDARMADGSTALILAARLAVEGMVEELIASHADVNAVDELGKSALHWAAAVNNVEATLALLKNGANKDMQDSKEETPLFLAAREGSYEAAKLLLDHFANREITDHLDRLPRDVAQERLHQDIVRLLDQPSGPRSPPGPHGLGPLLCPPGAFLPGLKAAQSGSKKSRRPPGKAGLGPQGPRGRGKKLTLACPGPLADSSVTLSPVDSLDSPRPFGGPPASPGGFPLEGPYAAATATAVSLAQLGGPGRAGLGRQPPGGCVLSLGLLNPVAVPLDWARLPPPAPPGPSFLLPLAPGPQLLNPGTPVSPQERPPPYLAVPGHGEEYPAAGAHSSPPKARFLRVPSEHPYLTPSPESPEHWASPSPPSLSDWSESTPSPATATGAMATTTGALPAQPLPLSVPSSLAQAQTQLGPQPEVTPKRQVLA
The nature of assay [10]: small-molecule microarray binders of probe aEGFR, primary screen, biochemical, biotinylated probe, 635/667 nm fluorescence (AID 1097).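 Also: probe is a biotinylated anti-EGFR antibody binding compounds printed on slides; score combines fluorescence near 667 nm and signal to noise of each spot.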 The following applies: higher = more signal.
For assay [11], the system named is Plasmodium falciparum Sir2 (PF13_0152, Sir2A). As to the kind of experiment: pfSir2 binders on small-molecule microarrays, primary screen, biochemical, small-molecule microarray, 635 nm fluorescence (AID 1098).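 Also: score merges spot fluorescence intensity with its signal-to-noise ratio.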 Conditions: small-molecule microarray binding, fluorescence 635 nm; higher = more signal.
Assay [12] can be described thus: small-molecule microarray binders of probe aDKK1, primary screen, biochemical, biotinylated probe, 635/667 nm fluorescence (AID 1099).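 Also: score merges 667nm spot fluorescence with signal to noise across triplicate slides; reference of the scale not given here.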 The following applies: higher = more signal.
Assay [13] in a line: small-molecule microarray binders of probe aCHRDL2, primary screen, biochemical, biotinylated probe, 635/667 nm fluorescence (AID 1100). The following applies: higher = more signal.
A short description of assay [14]: splicing luciferase reporter signal modulators, primary screen, spliceosome inhibition project, cell-based, HEK293, splice +/- reporter (AID 1101).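 Also: HEK293 cells carrying a splicing-competent luciferase reporter gene; test concentration not given here.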 The following applies: luminescence, 24 h, higher = more signal, called active from +8 up or from −8 down.
In assay [15] the target is Fibroblast growth factor 10 (Homo sapiens) (UniProt O15520). As to the kind of experiment: FGF10 binders on small-molecule microarrays, primary screen, biochemical, small-molecule microarray, 635 nm fluorescence (AID 1102). The following applies: FGF10 binding, fluorescence 635 nm, higher = more signal.
Chain of Fibroblast growth factor 10 (Homo sapiens) (O15520 whole entry, looked up): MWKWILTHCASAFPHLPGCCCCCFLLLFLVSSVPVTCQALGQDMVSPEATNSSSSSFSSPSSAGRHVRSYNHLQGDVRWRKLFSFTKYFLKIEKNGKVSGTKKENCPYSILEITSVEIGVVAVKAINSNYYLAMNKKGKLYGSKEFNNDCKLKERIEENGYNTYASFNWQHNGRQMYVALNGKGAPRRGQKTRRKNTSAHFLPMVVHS
The test system of assay [16] is glycogen synthase kinase-3 (GSK3A per assay name; protocol says GSK3B). As to the kind of experiment: GSK3 binders on small-molecule microarrays, primary screen, biochemical, small-molecule microarray, 635 nm fluorescence, GSK3A (AID 1103). Also: the record names both GSK3A and GSK3B. The following applies: small-molecule microarray binding, fluorescence 635 nm; higher = more signal.
For assay [17], the target named is Epidermal growth factor receptor (Homo sapiens) (UniProt P00533). The assay can be described thus: EGFR binders on small-molecule microarrays, primary screen, biochemical, small-molecule microarray, 635 nm fluorescence (AID 1104).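 Also: score merges 667 nm emission intensity with spot signal to noise over triplicate slides.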 Conditions: EGFR binding, higher = more signal.
Chain of Epidermal growth factor receptor (Homo sapiens) (P00533 whole entry, looked up): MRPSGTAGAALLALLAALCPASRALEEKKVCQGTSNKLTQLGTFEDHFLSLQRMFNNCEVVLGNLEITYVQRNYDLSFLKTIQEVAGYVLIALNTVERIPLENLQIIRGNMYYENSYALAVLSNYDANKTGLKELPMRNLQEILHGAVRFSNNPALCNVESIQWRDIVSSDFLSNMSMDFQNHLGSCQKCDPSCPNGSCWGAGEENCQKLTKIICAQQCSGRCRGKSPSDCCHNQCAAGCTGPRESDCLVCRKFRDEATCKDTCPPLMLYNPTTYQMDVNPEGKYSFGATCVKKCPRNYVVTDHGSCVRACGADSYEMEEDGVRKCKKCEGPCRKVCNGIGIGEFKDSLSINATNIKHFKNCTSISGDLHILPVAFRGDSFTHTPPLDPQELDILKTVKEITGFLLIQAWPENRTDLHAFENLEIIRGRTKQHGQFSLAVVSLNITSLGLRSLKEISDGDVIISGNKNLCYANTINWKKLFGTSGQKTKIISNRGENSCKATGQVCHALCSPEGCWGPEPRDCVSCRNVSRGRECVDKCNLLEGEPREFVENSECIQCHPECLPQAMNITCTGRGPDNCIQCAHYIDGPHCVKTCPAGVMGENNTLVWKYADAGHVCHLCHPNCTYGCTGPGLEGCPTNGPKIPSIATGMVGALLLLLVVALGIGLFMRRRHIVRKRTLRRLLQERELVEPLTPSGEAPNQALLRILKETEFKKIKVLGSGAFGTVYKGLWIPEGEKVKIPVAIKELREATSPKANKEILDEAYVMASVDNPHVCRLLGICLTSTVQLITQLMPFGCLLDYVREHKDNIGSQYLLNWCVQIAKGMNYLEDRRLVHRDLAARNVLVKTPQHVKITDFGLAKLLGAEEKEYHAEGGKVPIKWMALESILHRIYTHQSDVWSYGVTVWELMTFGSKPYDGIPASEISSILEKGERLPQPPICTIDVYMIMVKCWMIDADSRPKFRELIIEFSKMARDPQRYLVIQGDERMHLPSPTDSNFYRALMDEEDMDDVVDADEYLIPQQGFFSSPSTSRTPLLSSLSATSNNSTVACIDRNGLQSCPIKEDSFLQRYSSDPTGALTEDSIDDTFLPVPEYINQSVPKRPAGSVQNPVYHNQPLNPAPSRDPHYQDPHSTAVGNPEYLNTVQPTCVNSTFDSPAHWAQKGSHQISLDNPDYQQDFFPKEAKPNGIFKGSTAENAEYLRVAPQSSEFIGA
Assay [18] has as its target Follistatin-related protein 3 (Homo sapiens) (UniProt O95633). The assay can be described thus: FSTL3 binders on small-molecule microarrays, primary screen, biochemical, small-molecule microarray, 635 nm fluorescence (AID 1105).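 Also: score merges emission near 667 nm and signal to noise per printed spot across three slides.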 Conditions: FSTL3 binding, higher = more signal.
The target of assay [19] is Dickkopf-related protein 1 (Homo sapiens) (UniProt O94907). The assay can be described thus: DKK1 binders on small-molecule microarrays, primary screen, biochemical, small-molecule microarray, 635 nm fluorescence scan (AID 1106).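 Also: score merges emission near 667 nm with signal to noise over three replicate slides.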 Conditions: DKK1 binding, higher = more signal.
Chain of Dickkopf-related protein 1 (Homo sapiens) (O94907 whole entry, looked up): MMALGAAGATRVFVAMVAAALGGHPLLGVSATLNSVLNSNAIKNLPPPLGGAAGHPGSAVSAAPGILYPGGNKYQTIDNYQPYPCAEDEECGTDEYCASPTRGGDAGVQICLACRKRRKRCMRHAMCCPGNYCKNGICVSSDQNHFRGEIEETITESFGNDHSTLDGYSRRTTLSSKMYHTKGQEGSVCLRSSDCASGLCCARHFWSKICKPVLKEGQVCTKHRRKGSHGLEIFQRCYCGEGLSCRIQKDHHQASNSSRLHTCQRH
Assay [20] concerns Inhibin beta A chain (activin A). The assay can be described thus: INHBA (activin A) binders on microarrays, primary screen, biochemical, small-molecule microarray, 635 nm fluorescence scan (AID 1107).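 Also: mouse activin A protein probed at 4.33 µg/mL on printed slides; score merges bound-protein fluorescence near 667 nm with spot signal-to-noise.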 Conditions: small-molecule microarray binding, higher = more signal.

The structures appear in SMILES notation. Active and inactive are the calls of the source.

Chain of Torsin-1A-interacting protein 2 (Homo sapiens) (Q8NFQ8 whole entry, looked up): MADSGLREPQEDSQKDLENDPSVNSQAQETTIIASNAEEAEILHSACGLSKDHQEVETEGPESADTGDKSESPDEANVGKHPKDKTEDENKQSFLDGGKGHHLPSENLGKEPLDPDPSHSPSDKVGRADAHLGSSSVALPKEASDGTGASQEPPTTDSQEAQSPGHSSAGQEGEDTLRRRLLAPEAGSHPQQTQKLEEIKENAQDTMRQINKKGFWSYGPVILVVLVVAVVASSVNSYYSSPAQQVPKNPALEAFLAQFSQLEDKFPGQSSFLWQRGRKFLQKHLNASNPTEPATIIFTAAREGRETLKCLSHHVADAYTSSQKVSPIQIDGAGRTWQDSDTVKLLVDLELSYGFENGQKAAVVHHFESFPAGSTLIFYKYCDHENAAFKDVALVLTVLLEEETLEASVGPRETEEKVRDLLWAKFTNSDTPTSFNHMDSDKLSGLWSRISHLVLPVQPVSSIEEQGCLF
Chain of Follistatin-related protein 3 (Homo sapiens) (O95633 whole entry, looked up): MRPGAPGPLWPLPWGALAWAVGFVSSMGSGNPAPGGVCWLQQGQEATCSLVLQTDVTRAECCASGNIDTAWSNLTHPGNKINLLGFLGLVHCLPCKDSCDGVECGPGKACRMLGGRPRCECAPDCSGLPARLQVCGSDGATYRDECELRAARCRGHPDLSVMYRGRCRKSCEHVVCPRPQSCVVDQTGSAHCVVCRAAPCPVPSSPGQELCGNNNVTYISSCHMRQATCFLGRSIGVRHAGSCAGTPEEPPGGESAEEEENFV

For `Cc1ccc(S(=O)(=O)N[C@H]2COC(=O)CC=C[C@H](C)COC(=O)N[C@@H](C)C(=O)CC=C[C@@H]2C)cc1`, the composite z-score is 0.67 in assay [1]; -0.866 in assay [5]; -0.215 in assay [7]; 1.18 in assay [8]; 0.354 in assay [9]; 0.0486 in assay [10]. The composite z-score is 0.38 in assay [11]; -0.589 in [12]; -1.38 in [13]; 0.588 in assay [15]; 0.604 in [16]; 0.831 in [17]. In addition, the composite z-score stood at 1.4 in [18], 2.08 in assay [19] and 0.283 in assay [20]. Further, the z-score in assay [2] was -0.11 (inactive); in assay [3], -0.784 (inactive); in assay [4] it was 0.978 (inactive); in [6], 0.12 (inactive); in [14], -0.381 (inactive).

For `COc1ccc(CCNC(=O)[C@@]2(c3ccc([N+](=O)[O-])cc3)CC(=O)N(C(C)C)[C@@H]2c2ccc(CO)cc2)cc1`, the composite z-score is -0.383 in [1]; 2.99 in [5]; 0.11 in [7]; -1.2 in assay [8]; -0.791 in assay [9]; -0.318 in assay [10]. In addition, the composite z-score in assay [11] is 1.25; in [12], 0.716; in assay [13], 1.24; in assay [15], -0.787; in [16], -0.767; in [17] it was -1.57. For the same compound, the composite z-score in assay [18] is -1.67; in assay [19], -1.43; in assay [20], -0.445. Moreover, the z-score in assay [2] was -1.15 (inactive); in assay [3], -1.2 (inactive); in assay [4], -1.1 (inactive); in [6] it was 1.89 (inactive); in assay [14] it was -0.58 (inactive).

In the case of `CC(C)CNC(=O)[C@@]1(C)c2ccccc2C(=O)N(Cc2ccc(OC(F)(F)F)cc2)[C@H]1c1ccc(CO)cc1`, the composite z-score in [1] is -0.379; in assay [5], 0.932; in assay [7], 0.117; in [8], -1.13; in assay [9] it was -1.27; in assay [10], -0.112. Also, the composite z-score in [11] was -0.857; in [12], 0.629; in assay [13], 1.14; in [15], -0.494; in assay [16], -0.694; in assay [17] it was -1.15. For the same compound, the composite z-score is -0.877 in [18], -0.973 in [19] and 0.159 in assay [20]. Moreover, the z-score is -0.545 (inactive) in [2]; -0.808 (inactive) in [3]; -0.53 (inactive) in assay [4]; 1.52 (inactive) in assay [6]; 0.581 (inactive) in assay [14].

Regarding `CCOC(=O)C[C@H]1[C@H](OC(=O)Cc2ccc3c(c2)OCO3)[C@@H](NC(=O)CC(C)C)c2cc(OCCCO)ccc2N1C(=O)c1ccccc1`, the composite z-score was 0.53 in [1]; 0.836 in assay [5]; -0.0127 in assay [7]; 0.542 in assay [8]; 0.417 in assay [9]; 0.0253 in [10]. Also, the composite z-score in assay [11] is 0.899; in assay [12], -0.095; in assay [13], -0.533; in assay [15], 0.723; in assay [16] it was 0.263; in assay [17], 0.369. Also, the composite z-score in assay [18] amounted to 0.321; in assay [19], 0.451; in [20] it was 0.643. Besides, the z-score in assay [2] is -0.211 (inactive); in assay [3], -1.36 (inactive); in assay [4], -0.66 (inactive); in assay [6] it was 1.6 (inactive); in assay [14] it was -1.6 (inactive).

With `C#CCNC(/C=C/c1ccccc1)CO` (stereo not given), the composite z-score is 0.142 in [1]; 0.0064 in assay [5]; -0.0668 in [7]; 0.381 in assay [8]; 0.447 in assay [9]; -0.135 in [10]. Besides, the composite z-score in assay [11] was 0.0921; in assay [12], -0.234; in assay [13] it was -0.565; in assay [15], 0.311; in assay [16], 0.149; in [17], 0.553. In addition, the figures for the composite z-score in assay [18], in assay [19] and in assay [20] were 0.326, 0.545 and 0.394, respectively. Further, the z-score was 1.11 (inactive) in [2]; 0.64 (inactive) in assay [3]; 1.24 (inactive) in assay [4]; -0.852 (inactive) in assay [6]; 0.00978 (inactive) in [14].

Consider `COc1ccc([Si](C)(C)[C@H]2[C@H](CC(=O)N(CCO)Cc3ccccc3)O[C@@]3(C(=O)N(C)c4ccccc43)[C@@H]2C)cc1`, for which the composite z-score is 1.31 in assay [1]; 1.93 in assay [5]; -0.186 in assay [7]; 1.72 in assay [8]; 1.11 in assay [9]; -0.0987 in assay [10]. In addition, the composite z-score in assay [11] is 0.624; in assay [12], -0.29; in assay [13] it was -0.519; in [15] it was 1.19; in [16] it was 0.25; in assay [17] it was 0.631. Also, the composite z-score in assay [18] was found to be 0.996; in assay [19], 1.05; in assay [20], 0.92. Besides, the z-score in assay [2] is -1.98 (inactive); in assay [3], -1.24 (inactive); in assay [4], -0.712 (inactive); in [6], 1.41 (inactive); in assay [14] it was -1.44 (inactive).

As to `C=C(COC)/C(=C/C[C@@H](OC(=O)c1ccncc1)c1ccc(OCCO)cc1)c1cc(C(=O)OC)ccc1OC`, the composite z-score in assay [1] is 1.57; in [5], 2.75; in [7], -0.0903; in [8], 0.861; in assay [9], 1.12; in assay [10] it was -0.0129. The composite z-score in [11] was 1.3; in assay [12], 0.318; in [13], 0.421; in [15], 0.635; in [16], 1.25; in assay [17], 0.16. Moreover, the composite z-score in assay [18] came out at 0.461; in assay [19], 0.214; in assay [20], 0.147. Moreover, the z-score was -1.08 (inactive) in assay [2]; -2.06 (inactive) in [3]; -1.83 (inactive) in [4]; 2.15 (inactive) in assay [6]; -1.43 (inactive) in assay [14].

Take `C[N+](C)(C)CCCCNC(=O)[C@@H]1C[C@@H]2C(=O)N3CCC[C@H]3C(=O)N2[C@@H]1c1cccc(OCCO)c1`: the composite z-score is 0.869 in assay [1]; 0.381 in [5]; -0.123 in assay [7]; 1.64 in [8]; 0.751 in assay [9]; 0.0051 in assay [10]. The composite z-score in [11] was 0.577; in assay [12], -0.222; in assay [13], -0.0397; in [15], 0.455; in assay [16] it was 0.249; in assay [17], 0.495. In addition, the composite z-score was found to be 1.45 in assay [18], 1.44 in [19] and 0.0648 in [20]. For the same compound, the z-score was -1.09 (inactive) in assay [2]; -1.74 (inactive) in assay [3]; -2.42 (inactive) in [4]; 1.54 (inactive) in assay [6]; 0.0434 (inactive) in assay [14].

As for `Cc1ccc(S(=O)(=O)c2cc3oc2CC[C@@H](CO)NC(=O)N(C)Cc2cn(nn2)C[C@H](Cc2ccccc2)NC3=O)cc1`, the composite z-score is 0.0985 in [1]; 1.66 in [5]; -0.131 in assay [7]; 0.0818 in [8]; -0.773 in assay [9]; -0.156 in [10]. The composite z-score was 1.36 in assay [11]; -0.122 in assay [12]; -0.0291 in [13]; -0.0287 in assay [15]; 0.164 in assay [16]; -0.497 in assay [17]. In addition, the figures for the composite z-score in [18], in assay [19] and in assay [20] were -0.233, -0.266 and -0.171, respectively. The z-score in [2] is 0.342 (inactive); in assay [3], -0.772 (inactive); in assay [4], 0.0417 (inactive); in assay [6] it was 2.79 (inactive); in assay [14], -0.0233 (inactive).
